Experiment [1] is described as follows: qHTS profiling of the MIPE4 collection as inhibitors of Plasmodium falciparum (3D7) proliferation (AID 743344).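 Note: scaled between DMSO vehicle wells and 0.29 µM artemisinin as full inhibition.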 As to conditions: P. falciparum 3D7 in erythrocytes, SYBR Green DNA fluorescence, 72 h; at 28.5 µM unless noted. The method in brief:
(§1)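 Parasite DNA was quantified by SYBR Green I fluorescence (ex 485, em 535 nm) after overnight lysis in saponin/Triton buffer at room temperature. Cultures at 0.3% parasitemia and 2.5% hematocrit were first exposed to compound for 72 h at 37 C; signals were normalised to artemisinin (0.29 uM) and vehicle wells.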

The nature of experiment [2]: qHTS profiling of the MIPE4 collection as inhibitors of Plasmodium falciparum (DD2) proliferation (AID 743345). As to conditions: P. falciparum Dd2 in erythrocytes, SYBR Green DNA, 72 h; at 28.5 µM unless noted. The method in brief:
as §1

The nature of experiment [3]: qHTS profiling of the MIPE4 collection as inhibitors of Plasmodium falciparum (DD2) proliferation (Rep 2) (AID 743346). As to conditions: P. falciparum Dd2 in erythrocytes, SYBR Green DNA, 72 h; at 28.5 µM unless noted. The method, boiled down:
as §1
On the technique in general: In qHTS, concentration-response curves come from the screen itself.

Experiment [4] is described as follows: qHTS profiling of the MIPE4 collection as inhibitors of Plasmodium falciparum (HB3) proliferation (AID 743347).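 Note: plate controls were DMSO vehicle wells for no effect and artemisinin wells for full effect.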 The note with it: P. falciparum HB3 in erythrocytes, SYBR Green DNA, 72 h; at 28.5 µM unless noted. The method in brief:
as §1

Experiment [5] is described as follows: High-throughput drug toxicity screening in the BPDCN cell line Cal-1 (AID 1224825). As to conditions: Cal-1 BPDCN cell viability, qHTS; at 45.8 µM (top of the series) unless noted. The method in brief:
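CellTiter-Glo luminescence after 48 h compound exposure; percent activity scaled with DMSO as 100% and bortezomib (9.2 uM final) as 0%. Cal-1 cells seeded at 500/well in RPMI, 10% FBS, no phenol red.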

Experiment [6] is described as follows: qHTS assay for measurement of the activity of small molecule inhibitors on Zika virus induced Caspase-3 activity in human iPSC derived neural progenitor cells (hNPCs) (AID 1224857; active = well fitted curve in the direction sought with a large enough effect; an effect the other way counts as inactive or inconclusive; note: % of control where 0% means no effect; nearly all actives have a fitted effect of over 65% in size). The note with it: hNPCs ZIKV-induced caspase-3/7, Caspase-Glo luminescence, 6 h; series mostly up to 45.7 µM. The method in brief:
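hNPCs seeded 350 cells/well, cultured 16–20 h; compounds added 1 h before ZIKV (2 FFU/cell), 37 C 6 h. Caspase-Glo 3/7 luminescence after 30 min RT; % inhibition from induction scaled to uninfected (0%) and infected (100%) wells.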

The nature of experiment [7]: qHTS assay for measurement of the activity of small molecule inhibitors on Zika virus induced Caspase-3 activity in human astrocytoma cells (AID 1224859; active = well fitted curve in the direction sought with a large enough effect; an effect the other way counts as inactive or inconclusive;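 note: plate controls were ZIKV-infected untreated cells for no effect and uninfected cells for full effect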). The note with it: SNB-19 ZIKV-induced caspase-3/7, luminescence, 6 h; series mostly up to 45.7 µM. The method, boiled down:
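Luminescence read-out (Caspase-Glo 3/7, 30 min RT) of caspase activity in SNB-19 cells infected 6 h with ZIKV, 2 FFU/cell, after 1 h compound pretreatment; % inhibition from induction normalised to uninfected (0%) and infected (100%) wells.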

Experiment [8] is described as follows: qHTS profiling for inhibitors of Plasmodium falciparum (DD2) proliferation (AID 743323). As to conditions: lower = more inhibition; at 28.7 µM (top of the series). The method in brief: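 P. falciparum Dd2-infected erythrocytes (0.3% parasitemia, 2.5% hematocrit) exposed 72 h at 37 C, 5% CO2. Lysis with SYBR Green, overnight at room temperature, fluorescence 485/535 nm; normalized to 0.29 uM artemisinin and DMSO.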

Experiment [9] can be described thus: qHTS profiling for inhibitors of Plasmodium falciparum (HB3) proliferation (AID 743324; active = well fitted curve in the direction sought with a large enough effect; an effect the other way counts as inactive or inconclusive;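 note: 100% = DMSO vehicle wells and 0% = artemisinin-treated control wells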). As to conditions: Plasmodium falciparum HB3 blood-stage proliferation; at 28.7 µM (top of the series). The method, boiled down:
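SYBR Green fluorescence (485 ex/535 em) of lysed cultures, incubated overnight at room temperature in the dark, quantifies parasite DNA. Infected erythrocytes at 0.3% parasitemia and 2.5% hematocrit were exposed 72 h; values normalized to DMSO and 0.29 uM artemisinin controls.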

The target in experiment [10] is T1, Hexokinase-4 (Homo sapiens) + Glucokinase regulatory protein (Homo sapiens) (UniProt P35557+Q14397). Description: qHTS assay for inhibitors of recombinant human GCK-GKRP interaction: Diaphorase-coupled assay (AID 743205; active = well fitted curve in the direction sought with a large enough effect; an effect the other way counts as inactive or inconclusive). The note with it: G6PDH/diaphorase resorufin fluorescence; series mostly up to 57.5 µM. The method in brief: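 Resorufin fluorescence (525/590 nm), read each minute over 30 min, reports GCK activity coupled via G6PDH and diaphorase. Reaction: 10 nM GST-GCK, 10 nM FLAG-GKRP, 5 mM glucose, 0.4 mM ATP, 0.15 mM NADP+, 0.1 mM resazurin.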

The target in experiment [11] is T1, Hexokinase-4 (Homo sapiens) + Glucokinase regulatory protein (Homo sapiens). Briefly: qHTS assay for inhibitors of recombinant human GCK-GKRP interaction: ADP-Glo assay (AID 743206; active = well fitted curve in the direction sought with a large enough effect; an effect the other way counts as inactive or inconclusive;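 note: plate controls were DMSO plus enzyme for no effect and no enzyme for full effect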). As to conditions: ADP-Glo luminescence, 60 min, 0% = vehicle-only wells with enzyme present; series mostly up to 76.9 µM. The method, boiled down:
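Pin-transferred compounds meet a 15 nM GST-GCK/15 nM FLAG-GKRP/2 uM S6P mix (dispense concentrations). ATP is then added to 0.4 mM final with 5 mM glucose, and the reaction runs 60 min at room temperature. ADP is quantified luminescently.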

The source of these data is PubChem BioAssay (NCATS).

Inconclusive results are not listed. The source made the active and inactive calls. Unless noted, the rule behind the calls is not given here.

T1 sequence (P35557 whole entry, looked up): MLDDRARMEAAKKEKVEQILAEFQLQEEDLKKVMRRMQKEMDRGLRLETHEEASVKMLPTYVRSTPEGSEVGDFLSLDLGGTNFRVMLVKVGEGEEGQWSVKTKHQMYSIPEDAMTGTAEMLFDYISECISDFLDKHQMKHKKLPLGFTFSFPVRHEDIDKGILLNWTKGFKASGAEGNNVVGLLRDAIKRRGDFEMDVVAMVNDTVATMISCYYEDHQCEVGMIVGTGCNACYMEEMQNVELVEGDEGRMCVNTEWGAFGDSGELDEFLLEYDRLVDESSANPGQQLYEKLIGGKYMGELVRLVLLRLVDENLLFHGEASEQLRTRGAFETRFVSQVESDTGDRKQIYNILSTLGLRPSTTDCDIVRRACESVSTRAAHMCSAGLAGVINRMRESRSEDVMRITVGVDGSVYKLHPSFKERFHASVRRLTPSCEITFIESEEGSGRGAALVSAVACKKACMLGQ
T1 sequence (Q14397 whole entry, looked up): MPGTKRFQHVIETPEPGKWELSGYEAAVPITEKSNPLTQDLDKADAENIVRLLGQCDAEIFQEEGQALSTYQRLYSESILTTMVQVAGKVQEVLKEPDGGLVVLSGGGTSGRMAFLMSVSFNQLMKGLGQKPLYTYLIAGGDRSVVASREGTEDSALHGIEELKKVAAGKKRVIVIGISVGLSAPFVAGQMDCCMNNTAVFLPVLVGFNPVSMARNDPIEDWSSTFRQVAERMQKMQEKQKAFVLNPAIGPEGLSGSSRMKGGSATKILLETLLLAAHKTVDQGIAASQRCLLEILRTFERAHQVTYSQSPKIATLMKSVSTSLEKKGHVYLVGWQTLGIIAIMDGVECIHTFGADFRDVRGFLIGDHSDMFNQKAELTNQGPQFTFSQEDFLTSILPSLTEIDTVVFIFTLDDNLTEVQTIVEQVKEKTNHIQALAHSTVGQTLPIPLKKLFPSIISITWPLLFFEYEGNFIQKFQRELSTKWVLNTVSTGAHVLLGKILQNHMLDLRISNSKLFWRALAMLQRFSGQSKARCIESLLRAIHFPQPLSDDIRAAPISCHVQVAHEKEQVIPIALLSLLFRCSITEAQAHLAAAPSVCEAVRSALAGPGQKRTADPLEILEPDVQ

`COc1ccc2c(Oc3ccc(NC(=O)c4c(C)n(CC(C)(C)O)n(-c5ccccc5)c4=O)nc3)ccnc2c1` registered a parasite growth, % of DMSO control in [1] of 9.27%. The parasite growth remaining, % of DMSO control (lower = more inhibition) in experiment [2] was determined as 18.1%. The parasite growth, % of control (lower = inhibition) in experiment [3] amounted to 37%. The growth, % of control in experiment [4] was 8.88%. Besides, the viability (% of control) in experiment [5] turned out to be 17.2%. Moreover, the Potency entry in [6] and in experiment [7] was “inactive” throughout.
For the compound `CC(C)[C@H](CO)Nc1nc(Nc2ccc(C(=O)O)c(Cl)c2)c2ncn(C(C)C)c2n1`, the activity, percent of control in [8] came to 35.2%. For the same compound, the remaining proliferation (% of control), lower = more inhibition in experiment [9] worked out at 28.6%. The parasite growth, % of DMSO control in experiment [1] was 29.4%. In addition, the parasite growth remaining, % of DMSO control (lower = more inhibition) in experiment [2] turned out to be 51%. Moreover, in experiment [3], the parasite growth, % of control (lower = inhibition) was determined as 29.5%. The same compound returned a growth, % of control in [4] of 18.3%. Besides, the viability (% of control) in experiment [5] is 5.62%. Further, the Potency result in [6] was “inactive”.
Consider `Cc1ccc([C@@H]2O[C@H](CO)[C@@H](O)[C@H](O)[C@@H]2O)cc1Cc1ccc(-c2ccc(F)cc2)s1`, for which the parasite growth, % of DMSO control in [1] was 134%. In addition, in experiment [2], the parasite growth remaining, % of DMSO control (lower = more inhibition) was found to be 118%. Also, in experiment [3], the parasite growth, % of control (lower = inhibition) is 75.3%. Also, in [5], the viability (% of control) turned out to be 48.1%. The Potency result in experiment [6] and in experiment [7] was “inactive” each time.
As to `CON=C(C(=O)N[C@@H]1C(=O)N2C(C(=O)OCOC(=O)C(C)(C)C)=C(C=Cc3scnc3C)CS[C@H]12)c1csc(N)n1`, the parasite growth, % of DMSO control in experiment [1] was found to be 60.4%. Also, in experiment [2], the parasite growth remaining, % of DMSO control (lower = more inhibition) came out at 96%. In addition, the parasite growth, % of control (lower = inhibition) in experiment [3] was 73%. For the same compound, the growth, % of control in [4] is 84.9%. In addition, the viability (% of control) in experiment [5] is 115%. In experiment [6], the Potency entry is “inactive”.
Compound `c1cc(-c2sc(-c3ccncc3)c(-c3ccncc3)c2-c2ccncc2)ccn1` returned a parasite growth, % of DMSO control in experiment [1] of 8.84%. Besides, the parasite growth remaining, % of DMSO control (lower = more inhibition) in [2] was found to be 81.7%. Also, the parasite growth, % of control (lower = inhibition) in experiment [3] amounted to 19.1%. The growth, % of control in experiment [4] was found to be 3.72%. Moreover, the viability (% of control) in experiment [5] amounted to 79.1%. Also, the Potency result in experiment [6] was “inactive”.
`CC=CC(=O)N(CC)c1ccccc1C` registered a parasite growth, % of DMSO control in experiment [1] of 92.3%. Moreover, in [2], the parasite growth remaining, % of DMSO control (lower = more inhibition) was 104%. The parasite growth, % of control (lower = inhibition) in experiment [3] came out at 142%. In experiment [4], this compound gave a growth, % of control of 99.4%. Further, the viability (% of control) in experiment [5] was found to be 35%. Besides, the Potency result in experiment [6] and in experiment [7] was “inactive” in each case.
In [8], `O=C(Nc1cc(Cl)cc2c1[nH]c1cnccc12)c1cccnc1` displayed an activity, percent of control of 7.04%. Further, the remaining proliferation (% of control), lower = more inhibition in experiment [9] was determined as 0.746%. In experiment [1], this compound had a parasite growth, % of DMSO control of 5.73%. Besides, in [2], the parasite growth remaining, % of DMSO control (lower = more inhibition) is 15.5%. In addition, in experiment [3], the parasite growth, % of control (lower = inhibition) came to 10.7%. In experiment [4], the growth, % of control worked out at 3.51%. For the same compound, the viability (% of control) in [5] is 97.7%. For the same compound, the Potency result in experiment [6] and in experiment [7] was “inactive” throughout.
On to `O=c1cc(CN2CCOCC2)occ1OCCCCCSc1ccnc2cc(C(F)(F)F)ccc12`, for which, in experiment [8], the activity, percent of control is 26.8%. In experiment [9], this compound registered a remaining proliferation (% of control), lower = more inhibition of 17.5%. For the same compound, the parasite growth, % of DMSO control in experiment [1] is 36.7%. For the same compound, the parasite growth remaining, % of DMSO control (lower = more inhibition) in experiment [2] came out at 56.7%. In addition, the parasite growth, % of control (lower = inhibition) in experiment [3] is 33.6%. Moreover, the growth, % of control in experiment [4] was 12.1%. Moreover, the viability (% of control) in experiment [5] is 75.4%. Besides, the Potency entry in experiment [6] and in [7] was “inactive” in each case.
The compound `Nc1ncnc2c1nc(Cl)n2[C@@H]1O[C@H](CO)[C@@H](O)[C@@H]1O` displayed a parasite growth, % of DMSO control in experiment [1] of 187%. Moreover, the parasite growth remaining, % of DMSO control (lower = more inhibition) in [2] is 109%. Moreover, in [3], the parasite growth, % of control (lower = inhibition) is 43.2%. The growth, % of control in [4] was found to be 125%. In addition, the viability (% of control) in experiment [5] stood at 9.15%. The Potency entry in [6] and in [7] was “inactive” in each case.
Take `CC[C@@H]1C=C(C)C[C@H](C)C[C@H](OC)[C@H]2O[C@@](O)(C(=O)C(=O)N3CCCC[C@@H]3C(=O)O[C@H](C(C)=C[C@@H]3CC[C@H](Cl)[C@H](OC)C3)[C@H](C)[C@@H](O)CC1=O)[C@H](C)C[C@H]2OC`: the parasite growth, % of DMSO control in experiment [1] was 27.5%. Moreover, in [2], the parasite growth remaining, % of DMSO control (lower = more inhibition) amounted to 6.74%. Besides, the parasite growth, % of control (lower = inhibition) in experiment [3] worked out at 17.3%. In addition, the growth, % of control in experiment [4] was 64.6%. The viability (% of control) in experiment [5] stood at 20.8%. Moreover, the Potency entry in experiment [6] and in [7] was “inactive” throughout.
In turn, `COc1cc2ncnc(-n3nc(-c4ccccn4)nc3N)c2cc1OC` registered an activity, percent of control in experiment [8] of 96.4%. This compound came in with a remaining proliferation (% of control), lower = more inhibition in experiment [9] of 74%. Further, the parasite growth, % of DMSO control in experiment [1] amounted to 15.5%. Further, the parasite growth remaining, % of DMSO control (lower = more inhibition) in experiment [2] is 31.2%. The parasite growth, % of control (lower = inhibition) in experiment [3] was found to be 11.1%. For the same compound, the growth, % of control in experiment [4] turned out to be 6.36%. Also, in experiment [5], the viability (% of control) amounted to 46.1%. In addition, the Potency entry in experiment [6] and in experiment [7] was “inactive” throughout.
Consider `CC1(C)CCC2=C(O1)c1ccccc1C(=O)C2=O`, for which the outcome in [10] and in experiment [11] was inactive. The same compound came in with a parasite growth, % of DMSO control in experiment [1] of 22.8%. Also, the parasite growth remaining, % of DMSO control (lower = more inhibition) in experiment [2] is 71%. In addition, the parasite growth, % of control (lower = inhibition) in experiment [3] amounted to 21.7%. Further, the growth, % of control in [4] was 20.3%. Moreover, the viability (% of control) in [5] was 4.06%. The Potency result in [7] was “inactive”.
